Laboratory results as given in PubChem BioAssay (NCI).
The panel holds about 83,000 compounds, 20% with a hit somewhere; the sample as a whole holds those more often.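 Results are percent growth after 48 hours of single-concentration exposure. 100 means growth as in untreated cells, lower positive values show inhibition; negative values down to -100 show cell death.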 Values without a mark were called inactive. Activity calls are given as the source filed them. The calls were made as follows: active = growth percent below 10; inactive = the rest.

Assays:
Test in all cases: NCI-60 one-dose screen, 48 h (100 = growth as untreated, 0 = no growth, -100 = all killed)
Settings in all cases: 10 µM unless noted
NCI-H23 lung = system: NCI-H23 lung
NCI-H226 lung = system: NCI-H226 lung
NCI-H322M lung = system: NCI-H322M lung
HOP-62 NSCLC = system: HOP-62 NSCLC
NCI-H460 lung = system: NCI-H460 lung
NCI-H522 lung = system: NCI-H522 lung
786-0 renal = system: 786-0 renal
COLO 205 colon = system: COLO 205 colon
DU-145 prostate = system: DU-145 prostate
K-562 leukemia = system: K-562 leukemia
MALME-3M melanoma = system: MALME-3M melanoma
MDA-MB-231 breast = system: MDA-MB-231 breast
SF-268 CNS = system: SF-268 CNS
SF-295 CNS = system: SF-295 CNS
SF-539 CNS = system: SF-539 CNS
M14 melanoma = system: M14 melanoma
HCT-15 colon = system: HCT-15 colon
UACC-257 melanoma = system: UACC-257 melanoma
A549/ATCC NSCLC = system: A549/ATCC NSCLC
RXF 393 renal = system: RXF 393 renal

Compound: OC(c1cc(C(F)(F)F)nc2c(C(F)(F)F)cccc12)C1CCCCN1 (centres undefined)
- growth (NCI-H23 lung): 78.4%
- growth (NCI-H226 lung): 73.1%
- growth (NCI-H322M lung): 64.8%
- growth (HOP-62 NSCLC): 74.4%
- growth (NCI-H460 lung): 13.8%
- growth (NCI-H522 lung): -4.33% (active)
- growth (786-0 renal): 56.7%
- growth (COLO 205 colon): 29.3%
- growth (DU-145 prostate): 78.8%
- growth (K-562 leukemia): 14.7%
- growth (MALME-3M melanoma): 100%
- growth (MDA-MB-231 breast): 47.1%
- growth (SF-268 CNS): 47.9%
- growth (SF-295 CNS): 88.2%
- growth (SF-539 CNS): 82.8%
- growth (M14 melanoma): 76%
- growth (HCT-15 colon): 77.5%

Compound: O=C(O)C(=O)O
- growth (NCI-H23 lung): 15.2%
- growth (NCI-H226 lung): 96.6%
- growth (NCI-H322M lung): 95.2%
- growth (HOP-62 NSCLC): 108%
- growth (NCI-H460 lung): 111%
- growth (NCI-H522 lung): 33.1%
- growth (786-0 renal): 96.9%
- growth (COLO 205 colon): 108%
- growth (DU-145 prostate): 99.6%
- growth (K-562 leukemia): 116%
- growth (MALME-3M melanoma): 108%
- growth (MDA-MB-231 breast): 102%
- growth (SF-268 CNS): 108%
- growth (SF-295 CNS): 110%
- growth (SF-539 CNS): 94.8%
- growth (M14 melanoma): 109%
- growth (HCT-15 colon): 95%

Compound: CN(C)CCCN1c2nc3ccccc3cc2Sc2cc3ccccc3nc21
- growth (NCI-H23 lung): -34.2% (active)
- growth (NCI-H226 lung): 40.1%
- growth (NCI-H322M lung): 18%
- growth (HOP-62 NSCLC): 32%
- growth (NCI-H460 lung): -89.1% (active)
- growth (NCI-H522 lung): -67.7% (active)
- growth (786-0 renal): -86.3% (active)
- growth (COLO 205 colon): -89.2% (active)
- growth (K-562 leukemia): 4.31% (active)
- growth (MALME-3M melanoma): -75.9% (active)
- growth (MDA-MB-231 breast): -82.8% (active)
- growth (SF-268 CNS): 27.2%
- growth (SF-295 CNS): -74.7% (active)
- growth (SF-539 CNS): -94.6% (active)
- growth (UACC-257 melanoma): -69.5% (active)
- growth (M14 melanoma): -70.6% (active)
- growth (HCT-15 colon): 2.14% (active)

Compound: CC(=O)Nc1ccc2c(c1)Cc1c(F)c(F)c(F)c(F)c1-2
- growth (NCI-H23 lung): 25.2%
- growth (NCI-H226 lung): 76.5%
- growth (NCI-H322M lung): 81.9%
- growth (HOP-62 NSCLC): 107%
- growth (NCI-H460 lung): 65.8%
- growth (NCI-H522 lung): 23.2%
- growth (786-0 renal): 75.3%
- growth (COLO 205 colon): 105%
- growth (DU-145 prostate): 96.4%
- growth (K-562 leukemia): 104%
- growth (MALME-3M melanoma): 113%
- growth (MDA-MB-231 breast): 75.1%
- growth (SF-268 CNS): 91.9%
- growth (SF-295 CNS): 90.5%
- growth (SF-539 CNS): 87.7%
- growth (M14 melanoma): 114%
- growth (HCT-15 colon): 83.4%

Compound: Nc1nc2ncc(CCNc3ccc(C(=O)NC(CCC(=O)O)C(=O)O)cc3)nc2c(=O)[nH]1 (centres undefined)
- growth (NCI-H23 lung): 43.3%
- growth (NCI-H226 lung): 102%
- growth (NCI-H322M lung): 122%
- growth (HOP-62 NSCLC): 90.6%
- growth (NCI-H460 lung): 108%
- growth (NCI-H522 lung): 28%
- growth (786-0 renal): 93.1%
- growth (COLO 205 colon): 118%
- growth (DU-145 prostate): 109%
- growth (K-562 leukemia): 127%
- growth (MALME-3M melanoma): 118%
- growth (MDA-MB-231 breast): 115%
- growth (SF-268 CNS): 110%
- growth (SF-295 CNS): 113%
- growth (SF-539 CNS): 94.3%
- growth (UACC-257 melanoma): 75.2%
- growth (M14 melanoma): 114%

Compound: NC(=O)NN=C(C1CC1)C1CC1
- growth (NCI-H23 lung): 93.8%
- growth (NCI-H226 lung): 109%
- growth (NCI-H322M lung): 110%
- growth (HOP-62 NSCLC): 104%
- growth (NCI-H460 lung): 106%
- growth (A549/ATCC NSCLC): 103%
- growth (786-0 renal): 107%
- growth (COLO 205 colon): 105%
- growth (DU-145 prostate): 116%
- growth (K-562 leukemia): 94.8%
- growth (MALME-3M melanoma): 143%
- growth (MDA-MB-231 breast): 118%
- growth (RXF 393 renal): 138%
- growth (SF-268 CNS): 102%
- growth (SF-295 CNS): 106%
- growth (SF-539 CNS): 90.2%
- growth (UACC-257 melanoma): 101%
- growth (M14 melanoma): 106%
- growth (HCT-15 colon): 98%

Compound: CC(=O)NCCSC(=O)C(=O)SCCNC(C)=O
- growth (NCI-H23 lung): 109%
- growth (NCI-H226 lung): 103%
- growth (NCI-H322M lung): 144%
- growth (HOP-62 NSCLC): 107%
- growth (NCI-H460 lung): 114%
- growth (NCI-H522 lung): 125%
- growth (786-0 renal): 95.5%
- growth (COLO 205 colon): 122%
- growth (DU-145 prostate): 116%
- growth (K-562 leukemia): 95.6%
- growth (MALME-3M melanoma): 138%
- growth (MDA-MB-231 breast): 107%
- growth (SF-268 CNS): 109%
- growth (SF-295 CNS): 102%
- growth (SF-539 CNS): 97.5%
- growth (M14 melanoma): 106%
- growth (HCT-15 colon): 119%

Compound: C[n+]1ccc(Nc2ccc(NC(=O)c3ccc(Nc4cc[n+](C)c5ccc(N)cc45)cc3)cc2)cc1
- growth (NCI-H23 lung): 104%
- growth (NCI-H226 lung): 82.6%
- growth (NCI-H322M lung): 146%
- growth (HOP-62 NSCLC): 102%
- growth (NCI-H460 lung): 82.6%
- growth (NCI-H522 lung): 109%
- growth (786-0 renal): 97%
- growth (COLO 205 colon): 92.8%
- growth (DU-145 prostate): 119%
- growth (K-562 leukemia): 88.5%
- growth (MALME-3M melanoma): 142%
- growth (MDA-MB-231 breast): 97%
- growth (SF-268 CNS): 105%
- growth (SF-295 CNS): 72.7%
- growth (SF-539 CNS): 85.9%
- growth (M14 melanoma): 103%
- growth (HCT-15 colon): 99.9%

Compound: CCCCC(C#N)C(N)=O (centres undefined)
- growth (NCI-H23 lung): 105%
- growth (NCI-H226 lung): 102%
- growth (NCI-H322M lung): 110%
- growth (HOP-62 NSCLC): 99%
- growth (NCI-H460 lung): 111%
- growth (NCI-H522 lung): 96.7%
- growth (786-0 renal): 96.4%
- growth (COLO 205 colon): 124%
- growth (DU-145 prostate): 104%
- growth (MALME-3M melanoma): 107%
- growth (MDA-MB-231 breast): 104%
- growth (RXF 393 renal): 121%
- growth (SF-268 CNS): 114%
- growth (SF-539 CNS): 96.9%
- growth (M14 melanoma): 104%
- growth (HCT-15 colon): 105%
